# Results taken from PubChem BioAssay (Tox21).
# Where “and” joins values, the source holds several entries; their conditions need not be identical. Equal entries are not always repeated. Records with an inconclusive call do not appear. Where a call stands in place of a potency, no number is given. Unmarked numbers belong to inactive results. Calls of active or inactive are those of the source. Unless noted, calls come from the whole dose curve; as a rule, active = well fitted curve in the direction sought with a large enough effect in the repeat runs; inconclusive = weak or mixed curves; inactive = no such curve, though single readings can be large; an effect the other way counts as inactive or inconclusive.
# Key:
# [1] = qHTS assay to identify small molecule antagonists of the retinoic acid receptor (RAR) signaling pathway (AID 1159552; note: nearly all actives have a fitted effect of over 50% in size; note: potency is the fitted concentration of half-maximal effect)
# In short: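 Retinol at 1 uM final stimulated RARE-luciferase expression in C3RL4 cells exposed to test compounds for 6 hr at 37 C. Reduced luminescence, read 30 min after detection reagent, indicated pathway antagonism.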
# [2] = qHTS assay to identify small molecule antagonists of the estrogen related receptor (ERR) signaling pathway from Tox21 library - cell viability counter screen (AID 1224834); note: nearly all actives have a fitted effect of over 30% in size; note: potency is the fitted concentration of half-maximal effect
# In short: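 Counter screen run in ERR cells (2,000 cells/well): cells pre-incubated 6 h, then treated with compounds for 17.5 h at 37 C. Fluorescence was read 30 min after CellTiter-Fluor addition.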
# [3] = qHTS assay to identify small molecule antagonists of the retinoid acid receptor (RAR) signaling pathway - cell viability counter screen (AID 1159551); note: nearly all actives have a fitted effect of over 35% in size; note: potency is the fitted concentration of half-maximal effect
# In short: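 In this counter screen, the RARE-luciferase line C3RL4 was exposed for 6 h at 37 C and 5% CO2 to compounds with retinol at 1 uM final. Cellular ATP, read by luminescence, served as the viability measure.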
# [4] = qHTS assay to identify small molecule agonists of the retinoic acid receptor (RAR) signaling pathway (AID 1159553); note: potency is the fitted concentration of half-maximal effect
# In short: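 In this cell-based screen, 1,000 C3RL4 cells per well were cultured overnight, dosed with test chemicals in DMSO for 6 hr, and assessed for RARE luciferase luminescence.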
# [5] = qHTS assay to identify small molecule agonists of the estrogen related receptor (ERR) signaling pathway (AID 1224820)
# In short: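 Luminescence readout (One-Glo, 30 min RT) from NTP-supplied ERR cell line exposed to compounds for 18 h at 37 C. Cells seeded 2,000 per well and pre-incubated 6 h before pin-tool compound transfer.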
# [6] = test system: estrogen-related receptor alpha (ERRalpha) with PGC-1alpha coactivator, human; test: qHTS assay to identify small molecule antagonists of the estrogen related receptor signaling pathway with the pleiotropic PPARgamma coactivator (PGC) (AID 1224821; calls by dose curve;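 note: series mostly up to about 46 µM; lower luminescence signal means antagonism of PGC/ERR signalling; nearly all actives have a fitted effect of over 50% in size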)
# In short: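 PGC/ERR reporter cells; 6 h pre-incubation 37 C/5% CO2; pin-tool compound in DMSO, 18 h 37 C; One-Glo added, 30 min RT; luminescence read. qHTS antagonist mode.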
# [7] = qHTS assay to identify small molecule antagonists of the estrogen related receptor signaling pathway with the pleiotropic PPARgamma coactivator (PGC) cell viability counter screen (AID 1224822; note: potency is the fitted concentration of half-maximal effect)
# In short: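 17.5 h compound treatment of PGC/ERR cells at 37 C; readout CellTiter-Fluor fluorescence; run alongside the PGC/ERR antagonist screen to flag cytotoxic compounds.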
# [8] = qHTS assay to identify small molecule agonists of the estrogen related receptor signaling pathway with the pleiotropic PPARgamma coactivator (PGC) (AID 1224823)
# In short: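 Luminescence readout (One-Glo, 30 min RT) from PGC/ERR cell line treated 18 h at 37 C with pin-tool-delivered DMSO compound solutions; cells plated 6 h before dosing. Quantitative HTS format.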
# [9] = qHTS assay to identify small molecule antagonists of the estrogen related receptor (ERR) signaling pathway (AID 1224819; note: potency is the fitted concentration of half-maximal effect; nearly all actives have a fitted effect of over 50% in size)
# In short: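 Seed ERR cells 2,000/well; rest 6 h at 37 C/5% CO2; pin compounds in DMSO; incubate 18 h at 37 C; add One-Glo; wait 30 min at room temperature; measure luminescence.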
# [10] = qHTS assay to identify small molecule antagonists of the estrogen related receptor (ERR) signaling pathway - cell viability counter screen (AID 1224818); note: series mostly up to about 46 µM
# In short: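 Viability of ERR cells, CellTiter-Fluor fluorescence; 17.5 h compound exposure at 37 C, DMSO vehicle; 30 min reagent incubation at 37 C/5% CO2.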
compound,measurement,setting,value
O=C(Nc1ccc(Cl)c(Cl)c1)c1cc(Cl)cc(Cl)c1O,Potency,[1],inactive
same,Potency,[2],3.06 µM (active)
O[C@@H](c1cc(C(F)(F)F)nc2c(C(F)(F)F)cccc12)[C@H]1CCCCN1,Potency,[1],23.7 µM (active)
same,Potency,[2],29.8 µM (active)
COC(=O)NCCC[Si](OC)(OC)OC,Potency,[3],inactive
same,Potency,[2],inactive
O=Cc1ccc(F)cc1,Potency,[3],inactive
same,Potency,[2],inactive
Oc1ccc(-c2ccc(O)cc2)cc1,Potency,[1],inactive
same,Potency,[4],inactive
Cc1cc(Nc2ccc(O)cc2)ccc1N,Potency,[1],inactive
same,Potency,[4],inactive
same,Potency,[2],30.5 µM (active)
CN(Cc1cc(Br)cc(Br)c1N)C1CCCCC1,Potency,[4],inactive
same,Potency,[2],inactive
COCC(=O)O[C@]1(CCN(C)CCCc2nc3ccccc3[nH]2)CCc2cc(F)ccc2[C@@H]1C(C)C,Potency,[2],26.6 µM (active)
Clc1ccc(C(Cn2ccnc2)OCc2ccsc2Cl)c(Cl)c1 (centres undefined),Potency,[2],21.1 µM (active)
C=CC(=C)CCC=C(C)C,Potency,[3],inactive
same,Potency,[2],inactive
CCCC(C)CCC(C)=O (centres undefined),Potency,[3],inactive
same,Potency,[2],inactive
CCN(CC)CCOc1ccc(C(O)(Cc2ccc(Cl)cc2)c2ccc(C)cc2)cc1 (centres undefined),Potency,[1],26.6 µM (active)
same,Potency,[2],33.5 µM (active)
C=C/C=C/C=C/CCCCC,"activity change, negative = cytotoxicity",[3],-3.82% [at 19 µM]
same,"viability change, negative = cytotoxic",[2],-1.2% [at 19 µM]
NC1(c2ccc(-c3nc4ccn5c(=O)[nH]nc5c4cc3-c3ccccc3)cc2)CCC1,Potency,[1],11.9 µM (active)
same,Potency,[2],13.3 µM (active)
CC1=C(/C=C/C(C)=C/C=C/C(C)=C/C(=O)Nc2ccc(O)cc2)C(C)(C)CCC1,Potency,[4],4.98 µM (active) and 2.66 µM (active)
same,outcome,[5],inactive
same,outcome,[6],inactive
same,Potency,[7],13.9 µM (active)
same,outcome,[8],inactive
same,Potency,[2],28 µM (active) and 23.7 µM (active)
CC(NCCC(c1ccccc1)c1ccccc1)c1ccccc1 (centres undefined),Potency,[2],29.8 µM (active)
CC(=O)Oc1ccc(C2(c3ccc(OC(C)=O)cc3)C(=O)Nc3ccccc32)cc1,Potency,[3],inactive
same,Potency,[2],inactive
C=CC(=O)OCCOCC(CC)(COCCOC(=O)C=C)COCCOC(=O)C=C,Potency,[1],31.9 µM (active)
same,Potency,[4],7.14 µM (active)
CCCCCCCCCCCCCC[n+]1ccccc1,Potency,[2],27.3 µM (active)
CC(C)c1ccc(O)c(C(C)C)c1,Potency,[4],inactive
same,Potency,[2],inactive
CC1CCCNC1 (centres undefined),Potency,[3],inactive
same,Potency,[2],inactive
C=C(c1ccc(C(=O)O)cc1)c1cc2c(cc1C)C(C)(C)CCC2(C)C,Potency,[3],61.1 µM (active)
same,Potency,[2],54.5 µM (active)
O=Nc1ccc(NO)cc1,Potency,[1],inactive
same,Potency,[2],inactive
O=C1NCCN1CCN1CCC(c2cn(-c3ccc(F)cc3)c3ccc(Cl)cc23)CC1,Potency,[2],26.6 µM (active)
NC(=O)c1nc(-c2cccc(-c3cc(F)ccc3OCC(F)(F)C(F)(F)F)c2)n[nH]1,Potency,[4],inactive
CCCCC(CC)COC(=O)c1ccc(O)cc1 (centres undefined),Potency,[1],inactive
same,Potency,[4],inactive
same,Potency,[2],43.1 µM (active)
O=C1NCN(c2ccccc2)C12CCN(CCCC(c1ccc(F)cc1)c1ccc(F)cc1)CC2,Potency,[1],29.8 µM (active)
same,Potency,[9],23.7 µM (active)
same,outcome,[5],inactive
same,outcome,[6],inactive
same,Potency,[7],22.8 µM (active)
same,outcome,[8],inactive
same,Potency,[2],26.6 µM (active)
O=C1c2c(O)ccc(O)c2C(=O)c2c(NCCNCCO)ccc(NCCNCCO)c21,Potency,[1],0.119 µM (active)
same,Potency,[10],inactive
same,Potency,[9],1.44 µM (active)
same,outcome,[5],inactive
same,outcome,[8],inactive
CCCCOc1ccc(C(=O)CCN2CCCCC2)cc1,Potency,[3],inactive
same,Potency,[2],inactive
O=C1NC2CCCCN2C12CCN(CCCN1c3ccccc3CCc3ccc(Cl)cc31)CC2 (centres undefined),Potency,[1],29.8 µM (active)
same,Potency,[2],29.8 µM (active)
CCC(C)c1cc([N+](=O)[O-])cc([N+](=O)[O-])c1OC(=O)OC(C)C (centres undefined),Potency,[1],34.4 µM (active)
same,Potency,[4],inactive
same,Potency,[2],24.3 µM (active)
Nc1ncnc2c1ncn2[C@@H]1O[C@H](COP(=O)(O)O)[C@@H](O)[C@H]1O,Potency,[1],inactive
same,Potency,[4],inactive
same,Potency,[2],inactive
CC(=O)OC(OC(C)=O)c1ccc([N+](=O)[O-])o1,Potency,[1],27.8 µM (active)
same,Potency,[2],62.2 µM (active)
c1ccc(Nc2cccc3ccccc23)cc1,Potency,[4],inactive
same,Potency,[2],inactive
CC=O,Potency,[1],25.5 µM (active)
same,Potency,[2],28.6 µM (active)
CCN(CC)c1ccc(N)cc1,Potency,[1],inactive
same,Potency,[4],3.15 µM (active)
same,Potency,[2],28.1 µM (active)
Nc1ccc2cc3ccc(N)cc3nc2c1,Potency,[1],4.33 µM (active) and 16.8 µM (active)
